# Screening data deposited in PubChem by National Center for Advancing Translational Sciences (NCATS).
# PLK1 PBD block = blocks phosphopeptide binding to human PLK1 polo-box domain; P53350; AID 720504; Plk1 PBD binding of FITC phosphopeptide, fluorescence polarization; Potency, µM, inactives show max response, negative = inhibition, hits mostly inhibitors; 2.8% of 360,000 active; also: potency is read from the fitted curve at half-maximal effect; series mostly up to about 57 µM; % is scaled to controls: 0 for no effect and ±100 for the full control effect; nearly all actives have a fitted effect of over 65% in size
# PI5P4Ka inh = blocks human PI5P4K alpha kinase activity. P48426. PI5P4Kalpha enzyme, ADP-Glo luminescence, 60 min; stronger effect = lower value. max response, %. 1.2% of 330,000 active. AID 652105; active = max response of -50% or lower; inconclusive = between -30% and -50%; inactive = -30% or higher; also: value at the top dose of about 77 µM; % is scaled to controls: 0 for no effect and ±100 for the full control effect
# Target sequence (P48426 whole entry, looked up): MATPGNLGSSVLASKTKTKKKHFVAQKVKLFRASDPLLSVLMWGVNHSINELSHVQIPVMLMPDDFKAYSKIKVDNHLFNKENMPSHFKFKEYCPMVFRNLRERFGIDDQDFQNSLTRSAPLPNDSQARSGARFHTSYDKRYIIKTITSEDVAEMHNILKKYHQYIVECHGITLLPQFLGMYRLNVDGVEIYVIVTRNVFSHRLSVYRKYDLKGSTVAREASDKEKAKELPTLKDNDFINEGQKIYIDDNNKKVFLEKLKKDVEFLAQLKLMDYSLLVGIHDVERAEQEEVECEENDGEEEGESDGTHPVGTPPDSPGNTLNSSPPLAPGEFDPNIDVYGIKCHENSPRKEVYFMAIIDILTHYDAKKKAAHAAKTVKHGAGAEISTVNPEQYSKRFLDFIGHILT
#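 Luminescence from ADP-Glo served as readout of PI5P4Kalpha activity in a qHTS format. Reaction: enzyme, substrate, compound, ATP at 5 microM final, 60 min at RT.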
# JMJD2A Tudor inh = blocks the human JMJD2A Tudor domain | Potency, µM (series often up to 114 µM), for inactives: at the highest dose activity change, negative = inhibition, most hits filed as inhibitors | O75164 | 4.4% of 390,000 active | AlphaScreen JMJD2A-Tudor / H3K4me3 peptide binding; also: potency is read from the fitted curve at half-maximal effect; % is scaled to controls: 0 for no effect and ±100 for the full control effect; nearly all actives have a fitted effect of over 50% in size
# G9a inh = G9a (human) methyltransferase inhibition; G9a H3K9 monomethylation, AlphaScreen, 2 h; Potency, µM (titrated, usually from 102 µM), for inactives: at the highest dose activity, negative = inhibition, actives largely listed as inhibitors; 8.8% of 350,000 active; AID 504332; also: potency is read from the fitted curve at half-maximal effect; % is scaled to controls: 0 for no effect and ±100 for the full control effect; nearly all actives have a fitted effect of over 75% in size
#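 Using a bead-based AlphaScreen, monomethylated H3K9 product from 2 h room-temperature reactions (G9a 20 nM, peptide 500 nM, SAM 20 uM) was detected with 0.5 ug/mL rabbit anti-H3K9me1 antibody.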
# HP1b binding inh = blocks HP1-beta chromodomain binding to methylated histone tails | P83916 | AlphaScreen HP1-beta / biotin-H3K9me3 peptide binding | Potency, µM (series often up to 114 µM), without a hit: at the highest dose activity change, negative = inhibition, actives largely listed as inhibitors | 0.56% of 390,000 active; also: potency is read from the fitted curve at half-maximal effect; nearly all actives have a fitted effect of over 70% in size
#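 Compound inhibition of the preformed complex between 50 nM HP1-beta and 50 nM biotinylated H3K9me3 peptide was read by AlphaScreen. Buffer was PBS pH 7.4 with 0.01% Tween-20. Incubations ran 30 min at room temperature, with 10 ug/mL donor/acceptor beads.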
# BAZ2B block = inhibitors of human BAZ2B bromodomain; AID 504333; Potency, µM (highest dose often 114 µM), without a hit: at the top dose activity change, negative = inhibition, usual class: inhibitors; Q9UIF8; 4.4% of 360,000 active; AlphaScreen BAZ2B-H3K14Ac peptide displacement; also: potency is read from the fitted curve at half-maximal effect; % is scaled to controls: 0 for no effect and ±100 for the full control effect; nearly all actives have a fitted effect of over 60% in size
#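 In this displacement format the biotinylated H3(5-23) peptide acetylated at Lys14 serves as ligand at 50 nM, with BAZ2B at 50 nM in PBS pH 7.4 containing 0.01% Tween-20. Donor and acceptor beads are 10 ug/mL final.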
# Active calls of the source: *; ? = inconclusive; nt = no result shown; ! = a repeat was not active; [ ] = another dose, or the depositor's remark. Most compounds without a hit are left out; they make up all but 12% or so of the library. Unless noted, calls follow the shape of the dose curve; as a rule, active = well fitted curve in the direction sought with a large enough effect; inconclusive = small, poorly fitted or top-dose-only effect, or another doubt; inactive = no such curve, though single readings can be large; an effect the other way counts as inactive or inconclusive.
SMILES,PLK1 PBD block,PI5P4Ka inh,JMJD2A Tudor inh,G9a inh,HP1b binding inh,BAZ2B block
c1ccc2sc(C3(N4CCCCC4)CCCCC3)cc2c1,nt,nt,nt,8.9µM*!,nt,nt
O=C1Nc2ccccc2Oc2ccccc21,-1%,1,nt,nt,nt,nt
ClC1=C(Cl)C(Cl)=C(Cl)C1=C/C=C/c1ccccc1,-26%,-18,5.6µM*,3.2µM*,6.3µM*,3.5µM*
COC(=O)c1ccc(COC(=O)c2nn(C)c(=O)c3ccccc23)cc1,-5%,1,3%,-8%,56%,-29%
O=C1C(Cl)=C(N2CCOCC2)C(=O)N1c1ccccc1F,-13%,8,-12%,35µM*,76%,-27%
N#Cc1cccc(NC(=O)c2sc3nc4c(cc3c2N)N2CCC4CC2)c1,nt,nt,17%,1%[59 µM],57%,5%
C=CCc1cc(C=C2C(=O)NC(=O)NC2=O)cc(OC)c1OCc1ccc(C(=O)O)cc1,12µM*,-62*,-27%,32µM*,44%,-7%
CC[C@@]1(O)C(=O)OCc2c1cc1n(c2=O)-c2cc3ccccc3nc2C1,nt,nt,nt,23%[59 µM],nt,nt
Cc1ccccc1-n1c(O)c(/C=N/c2nccs2)c(=O)[nH]c1=O,-12%,-3,-4%,-13%,30%,-20%
COc1ccc2[nH]cc(C(=O)CN(C)C)c2c1,-5%,7,-21%,nt,24%,nt
C=CCN1C(=O)NC(=O)/C(=C/c2ccoc2)C1=O,8.4µM*,-69*,?,-23%[59 µM],-19%,0%
NCC[C@H](O)C(=O)N[C@H]1C[C@@H](N)[C@@H](O[C@H]2O[C@@H](CN)[C@@H](O)[C@@H](O)[C@@H]2N)[C@@H](O[C@H]2O[C@@H](CO)[C@@H](O)[C@@H]2O)[C@@H]1O,nt,nt,nt,3%[5.15 µM],nt,nt
CN1CCN(Cc2nc3ccccc3n2C)CC1,0%,1,-3%,?,35%,-3%
CC(=O)N(C)CC#CCN1CCC(O)CC1,nt,nt,32µM*,nt,1%,nt
CCCCn1c(O)c(C=Nc2c(C)n(C)n(-c3ccccc3)c2=O)c(=O)[nH]c1=O,-10%,-5,-2%,56µM*,26%,-1%
O=C(Cn1cc(C(=O)c2ccccc2)c2ccccc21)Nc1ccc(Br)cc1,nt,nt,4%,13%[59 µM],21%,3%
COc1ccccc1-c1n[nH]c(=S)n1Cc1ccco1,nt,nt,nt,3.5µM*,nt,?
CC1=NN(c2ccccc2)C(=O)C1/C=C1/C(=O)NC(=O)N(c2cc(C)cc(C)c2)C1=O (stereo unspecified),-17%,-3,?,?,-2%,?
O=C(Nc1ccc2c(c1)OCCO2)c1cccn(Cc2cccc([N+](=O)[O-])c2)c1=O,nt,nt,?,?,20%,-25%
CN(C)CCN(Cc1ccccc1)c1ccnc(N(C)C)c1C#N,-12%,-9,63µM*,7.9µM*,?,?
COc1cc2c(cc1OC)[C@H](C)NCC2,nt,nt,nt,15%[21.5 µM],nt,nt
O=S1(=O)CCN(CCc2c[nH]c3ccccc23)CC1,1%,4,-13%,0%,37%,-8%
CC(=O)Nc1ccc(N=Cc2c(O)n(Cc3ccco3)c(=O)[nH]c2=O)cc1,-14%,?,-25%,50µM*,37%,-27%
COc1cc(CN2CCc3nc(N4CCN(c5ccccc5F)CC4)ncc3C2)ccc1OC(C)C,nt,nt,-22%,-14%[59 µM],19%,?
COc1ccc2cc1Oc1ccc(cc1)C[C@H]1c3cc(c(OC)cc3CCN1C)Oc1c(OC)c(OC)cc3c1[C@H](C2)N(C)CC3,-9%,-18,50µM*,-37%[59 µM],-22%,-32%
OCCN1CCN(CCCN2c3ccccc3Sc3ccc(C(F)(F)F)cc32)CC1,-27%,-7,79µM*,11µM*!,10%,?
COc1ccccc1-n1c(O)c(C=NCCCn2ccnc2)c(=O)[nH]c1=O,0%,-1,-1%,-10%[59 µM],36%,-26%
